Some test systems named below: HCT-15 colon; HT29 colon; SNB-75 CNS; SNB-19 CNS; U251 CNS; PC-3 prostate; SK-MEL-5 melanoma; UACC-62 melanoma; LOX IMVI melanoma; SK-MEL-28 melanoma; SK-MEL-2 melanoma; EKVX NSCLC; SN12C renal; UO-31 renal; TK-10 renal; ACHN renal; CAKI-1 renal; A498 renal; CCRF-CEM leukemia; MOLT-4 leukemia.
Common to all, as to assay: NCI-60 one-dose screen, 48 h (100 = growth as untreated, 0 = no growth, -100 = all killed)
Holding throughout (settings): 10 µM unless noted

Molecules are shown by their SMILES. Compounds without any hit were thinned out: in the full panel of roughly 83,000, 20% have a hit.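 Compound tested at a single concentration for 48 hours in 96-well plates; a percent growth value below 10 was scored as active.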 A number with no mark means an inactive call. Calls of active or inactive are those of the source.

This passage reports growth results from PubChem BioAssay (NCI).

For the molecule `N#Cc1ccccc1Cn1c2nc(=N)c3ccccc3c-2nc2ccccc21`, the growth with HCT-15 colon is 41.5%; in the experiment on HT29 colon, 15.4%; with SNB-75 CNS, 93.8%; in the experiment on SNB-19 CNS it was 65.8%; in the experiment with U251 CNS, 70.4%; in the experiment with PC-3 prostate, 56.8%. Further, the growth is 32.5% with SK-MEL-5 melanoma; 56.5% in the experiment on UACC-62 melanoma; 51.1% with LOX IMVI melanoma; 90.2% with SK-MEL-28 melanoma; 87.9% in the experiment on SK-MEL-2 melanoma; 49.4% in the experiment with EKVX NSCLC. In addition, the growth was 61.5% in the experiment on SN12C renal; 51.3% in the experiment with UO-31 renal; 102% in the experiment on TK-10 renal; 56.4% with ACHN renal; 50.9% in the experiment on CAKI-1 renal; 69.7% with A498 renal. In addition, in the experiment on CCRF-CEM leukemia, the growth is 70.6%.

As for `Oc1cccc2ccc(-c3nnc(SCc4ccc(O)c5ncccc45)n3-c3ccccc3)nc12`, the growth in the experiment on HCT-15 colon is 16.5%; in the experiment on HT29 colon, 81.3%; in the experiment with SNB-75 CNS, 9.14% (active); with SNB-19 CNS, 9.4% (active); in the experiment with U251 CNS, 8.21% (active); in the experiment with PC-3 prostate, 12.4%. The growth with SK-MEL-5 melanoma was -31.1% (active); in the experiment on UACC-62 melanoma it was -4.13% (active); in the experiment on LOX IMVI melanoma, 5.48% (active); in the experiment with SK-MEL-28 melanoma it was 22%; in the experiment with SK-MEL-2 melanoma it was 25.5%; with EKVX NSCLC it was 15.3%. Further, the growth in the experiment on SN12C renal is 20%; in the experiment on UO-31 renal it was -22.8% (active); in the experiment on TK-10 renal it was 14.2%; in the experiment on ACHN renal, 7.49% (active); in the experiment with CAKI-1 renal, 18.1%; in the experiment with A498 renal, 31.5%. Besides, in the experiment on CCRF-CEM leukemia, the growth was 11.6%.

For `COc1cc(OC)cc(C(=O)Nc2sc3c(c2C(N)=O)CCC(=O)C3)c1`, the growth in the experiment with HCT-15 colon is 10.9%; in the experiment on HT29 colon, 39.6%; with SNB-75 CNS it was 47.9%; with SNB-19 CNS, 25.1%; with U251 CNS it was 10.3%; in the experiment on PC-3 prostate, 8.96% (active). In addition, the growth in the experiment on SK-MEL-5 melanoma is 63.1%; in the experiment on UACC-62 melanoma it was 20.4%; in the experiment on LOX IMVI melanoma, 22.1%; in the experiment on SK-MEL-28 melanoma it was 48%; in the experiment with SK-MEL-2 melanoma it was 86.8%; with EKVX NSCLC it was 89%. The growth with SN12C renal was 50.9%; in the experiment on UO-31 renal it was 67.5%; in the experiment with TK-10 renal, 66.5%; in the experiment with ACHN renal, 38.6%; in the experiment with CAKI-1 renal, 10.6%; in the experiment with A498 renal, 82.6%. The growth in the experiment on CCRF-CEM leukemia was 8.55% (active).

For `COc1cc(-c2nn(C(C)(C)C)cc2-c2ccnc(NCCCNS(=O)(=O)c3ccccc3)n2)ccc1Cl`, the growth is 60.1% in the experiment with HCT-15 colon; 70.3% in the experiment on HT29 colon; 49.1% in the experiment with SNB-75 CNS; 97.2% in the experiment with SNB-19 CNS; 91.7% in the experiment with U251 CNS; 54.8% in the experiment on PC-3 prostate. The growth in the experiment with SK-MEL-5 melanoma was 72.7%; in the experiment with UACC-62 melanoma it was 78.4%; in the experiment with LOX IMVI melanoma, 62.7%; with SK-MEL-28 melanoma it was 93%; with SK-MEL-2 melanoma, 89.6%; with EKVX NSCLC, 36.5%. The growth in the experiment on SN12C renal is 52%; with UO-31 renal it was 39.4%; in the experiment with TK-10 renal, 66%; with ACHN renal it was 77.2%; with CAKI-1 renal it was 27%; in the experiment on A498 renal it was 31.2%.

Consider `Cc1ccc2c(c1)C13C(=C2Br)CCCN1C(=O)c1ccccc13` (configuration not stated), for which the growth with HCT-15 colon was 73%; in the experiment with HT29 colon, 98.9%; with SNB-75 CNS, 89.9%; in the experiment on SNB-19 CNS, 89.2%; in the experiment on U251 CNS, 97.5%; in the experiment on PC-3 prostate it was 67.9%. The growth in the experiment on SK-MEL-5 melanoma was 88%; with UACC-62 melanoma, 67.4%; in the experiment with LOX IMVI melanoma, 103%; in the experiment on SK-MEL-28 melanoma, 92.5%; with SK-MEL-2 melanoma, 100%; in the experiment with EKVX NSCLC, 91.3%. Moreover, the growth with SN12C renal was 92.5%; in the experiment with UO-31 renal, 76.5%; with TK-10 renal it was 99.9%; in the experiment with ACHN renal it was 95.5%; in the experiment on CAKI-1 renal it was 75.8%; with A498 renal, 92.4%. Also, in the experiment with CCRF-CEM leukemia, the growth is 79.7%.

In the case of `CCCCNNC(=O)c1ccc(-c2cccc(F)c2F)cc1`, the growth in the experiment with HCT-15 colon was 55.1%; in the experiment with HT29 colon, 10.6%; in the experiment on SNB-75 CNS it was 80.7%; with SNB-19 CNS, 54.6%; in the experiment on U251 CNS, 36%; in the experiment with PC-3 prostate, 45.9%. Moreover, the growth with SK-MEL-5 melanoma is 5.84% (active); in the experiment with UACC-62 melanoma, 8.48% (active); with LOX IMVI melanoma, 21.8%; in the experiment on SK-MEL-28 melanoma it was 25.7%; with SK-MEL-2 melanoma it was 26.8%; with EKVX NSCLC, 45.3%. Besides, the growth in the experiment with SN12C renal was 56.3%; in the experiment on UO-31 renal it was 3.46% (active); with TK-10 renal, 13.3%; in the experiment with ACHN renal it was 22.4%; in the experiment with CAKI-1 renal, 30.9%; in the experiment on A498 renal, -6.27% (active). The values for the growth with CCRF-CEM leukemia and in the experiment with MOLT-4 leukemia were 27.4% and 27.7%, respectively.

Regarding `C=C(C)[C@@H]1CC[C@]2(COC)CC[C@]3(C)[C@H](CC[C@@H]4[C@@]5(C)CCCNC(C)(C)[C@@H]5CC[C@]43C)[C@@H]12`, the growth with HCT-15 colon was 2.81% (active); with HT29 colon, 13.7%; with SNB-75 CNS, 76.3%; with SNB-19 CNS, 66.5%; in the experiment with U251 CNS, 22.2%; in the experiment on PC-3 prostate it was 39.5%. The growth was 48.1% with SK-MEL-5 melanoma; 75.2% with UACC-62 melanoma; -90.8% (active) in the experiment with LOX IMVI melanoma; -61.2% (active) in the experiment on SK-MEL-28 melanoma; 84.6% in the experiment on SK-MEL-2 melanoma; 53.9% in the experiment with EKVX NSCLC. Besides, the growth was 73.6% in the experiment with SN12C renal; 60.8% with UO-31 renal; 79.6% in the experiment on TK-10 renal; 67% with ACHN renal; 19% in the experiment with CAKI-1 renal; 62.3% with A498 renal. Besides, the growth in the experiment on CCRF-CEM leukemia was -10.1% (active).

With `O=C(CN1CCN(c2cc(=O)[nH]c3ccc(F)cc23)CC1)Nc1ccc(Cl)cc1`, the growth was 79.3% with HCT-15 colon; 100% in the experiment with HT29 colon; 13% in the experiment with SNB-75 CNS; 21.3% in the experiment with SNB-19 CNS; 42.6% in the experiment with U251 CNS; 78.6% with PC-3 prostate. In addition, the growth with SK-MEL-5 melanoma is 80.9%; in the experiment on UACC-62 melanoma, 47.9%; in the experiment on LOX IMVI melanoma it was 75.2%; in the experiment with SK-MEL-28 melanoma, 82.3%; in the experiment with SK-MEL-2 melanoma, 66.2%; with EKVX NSCLC, 69.9%. The growth with SN12C renal is 60.8%; with UO-31 renal it was 75.2%; with TK-10 renal, 62.2%; with ACHN renal, 57%; with CAKI-1 renal, 72.6%; with A498 renal, 54.9%. The growth with CCRF-CEM leukemia was 98.2%.
